Source: PubChem BioAssay (National Center for Advancing Translational Sciences (NCATS))
ELG1 genotox: genotoxicity induction in ELG1-luciferase HEK293T cells. HEK293T ELG1-luciferase reporter, luminescence, 16 h. Potency, µM (doses to about 46 µM), for the others: top-dose activity change, positive = activation, hits mostly activators. hit rate 1.3% among 330,000; note: % of control where 0% means no effect; nearly all actives have a fitted effect of over 60% in size
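HEK293T cells expressing luciferase-tagged ELG1 were treated with compound or DMSO for 16 hr at 37°C. Luciferase activity was then read after 30 min with ONE-Glo at room temperature; rising signal flags genetic stress.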
SMN2 splice enh: SMN2 splice variant enhancement. hit rate 2.8% among 210,000. Potency, µM (titrated, usually from 46.1 µM), without a hit: top-dose activity change, positive = activation, hits mostly activators. HEK293 SMN2-luciferase splicing reporter, luminescence, 30-36 h; note: % of control where 0% means no effect; nearly all actives have a fitted effect of over 55% in size
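HEK293 cells carry an SMN2 […]–luciferase reporter in which exon 7 inclusion puts luciferase in frame. Cells were plated 10-12 h before compound addition, then incubated 30-36 h at 37C. ONE-Glo luminescence was read; sodium butyrate at 4.5 mM final served as control.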
FLuc counter: inhibits or activates purified firefly luciferase, miR-21 counter-screen; purified FLuc, Km substrates, luminescence inhibition; Potency, µM (doses to about 57.5 µM), without a hit: top-dose activity change, negative = inhibition, actives largely listed as inhibitors; hit rate 6.9% among 360,000;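 note: plate controls were vehicle for no effect and reference inhibitor for full effect; nearly all actives have a fitted effect of over 55% in size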
Target sequence (P08659 whole entry, looked up): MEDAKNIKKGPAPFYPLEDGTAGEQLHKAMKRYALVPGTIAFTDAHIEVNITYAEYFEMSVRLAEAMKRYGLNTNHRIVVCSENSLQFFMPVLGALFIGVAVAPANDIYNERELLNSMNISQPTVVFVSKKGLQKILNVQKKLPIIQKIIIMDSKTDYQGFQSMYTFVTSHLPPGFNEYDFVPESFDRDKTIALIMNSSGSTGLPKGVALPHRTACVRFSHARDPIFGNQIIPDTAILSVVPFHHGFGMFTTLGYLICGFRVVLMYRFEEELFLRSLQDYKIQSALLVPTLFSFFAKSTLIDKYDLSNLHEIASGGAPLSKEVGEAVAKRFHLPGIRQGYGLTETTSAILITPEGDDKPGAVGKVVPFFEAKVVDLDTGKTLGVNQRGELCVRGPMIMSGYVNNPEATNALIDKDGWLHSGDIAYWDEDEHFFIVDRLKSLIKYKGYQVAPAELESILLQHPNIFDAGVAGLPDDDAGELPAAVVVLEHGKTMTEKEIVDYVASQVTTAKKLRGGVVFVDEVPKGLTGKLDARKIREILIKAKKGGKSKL
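Biochemical qHTS of compounds, final roughly 60 µM downward over six points, against 10 nM purified firefly luciferase using Km concentrations of substrates (10 uM D-luciferin, 10 uM ATP) in Tris acetate pH 7.5 buffer; luminescence output.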
ELG1 repair inh: ELG1-dependent DNA repair inhibition; HEK293T ELG1-luciferase reporter, luminescence, 16 h; DNA damage induced by 5-fluorouridine; Potency, µM (highest dose often 46.1 µM), without a hit: at the top dose activity change, negative = inhibition, hits mostly inhibitors; hit rate 2.3% among 330,000; AID 504467; note: % is set by controls: 0 for no effect and ±100 for the full control effect; nearly all actives have a fitted effect of over 55% in size
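Quantitative HTS, concentration-response format. 2,000 cells/well co-treated with 5-fluorouridine and compound, 16 hr in 5% CO2 at 37 °C; ONE-Glo luminescence read after 30 min.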
NPC1 promoter act: activators of NPC1 promoter; Huh7 NPC1 promoter luciferase reporter, 24 h; Potency, µM (doses to about 9.22 µM), for inactives: at the highest dose activation, actives largely listed as activators; hit rate 2.4% among 320,000; AID 485313; note: % of control where 0% means no effect; nearly all actives have a fitted effect of over 60% in size
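Readout is luciferase luminescence, reflecting NPC1 promoter activation in stably transfected Huh7 cells after 24 h compound exposure at 37 °C in reduced-serum medium with 10% FBS.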
Rab9 promoter act: Rab9 promoter activation. Huh7 Rab9 promoter-luciferase reporter, luminescence, 24 h. Potency, µM (series often up to 9.22 µM), for the others: top-dose activation, negative = inhibition, most hits filed as activators. hit rate 2.8% among 320,000; note: % of control where 0% means no effect; nearly all actives have a fitted effect of over 60% in size
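Rab9 promoter-driven luciferase in stably transfected Huh7 cells; 1500 cells/well rested 2 h, exposed to compound in DMSO for 24 h at 37 °C, 5% CO2. Luminescence read 10 min after adding luciferase reagent at ambient temperature.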
* = called active by the depositor; ? = inconclusive; . = not tested or not shown; [ ] = dose if it differs, or a comment. An excerpt weighted towards active compounds, which were near 9.3% of everything screened. Calls come from the whole dose curve; as a rule, active = well fitted curve in the direction sought with a large enough effect; inconclusive = small, poorly fitted or top-dose-only effect, or another doubt; inactive = no such curve, though single readings can be large; an effect the other way counts as inactive or inconclusive. Potency is the fitted concentration of half-maximal effect.

SMILES	ELG1 genotox	SMN2 splice enh	FLuc counter	ELG1 repair inh	NPC1 promoter act	Rab9 promoter act
O=C(Cn1ncn2c(cc3ccccc32)c1=O)NCc1ccc(F)cc1	.	3.6%	5.5%	.	.	.
CN(C)c1ccc(N2CN=C3SCC(=O)N3C2)cc1	?	-12.2%	10.7µM*	?	14.9%	6.3%
Cc1ccc(/C=N/NC(=O)c2ccc(Br)o2)s1	?	15.8µM*	?	?	?	?
CCc1ccc(-c2cc(C(=O)Nc3c(C)n(C)n(-c4ccccc4)c3=O)c3ccccc3n2)s1	-7.7%	-10.4%	12µM*	?	0.9%	5.0%
NCCNC(=O)c1c(NC(=O)c2ccccc2)sc2c1CCCC2	11.3%	.	?	11.0%	-1.9%	-2.6%
O=C(Nc1ccn(Cc2ccc(Cl)cc2)n1)c1ccccc1	?	12.6µM*	10.7µM*	?	?	3.55µM*
CC(Oc1ccc(Br)cc1)C(=O)Nc1ccncc1 (centres undefined)	-11.1%	4.4%	3.0%	5.17µM*	-4.4%	-11.9%
c1ccc(-c2nccnc2-c2ccccc2)cc1	0.0%	.	4.6%	-1.5%	-1.6%	1.9%
COc1ccc(/C=C2\SC(=S)NC2=O)cc1OS(=O)(=O)c1ccc(NC(C)=O)cc1	-6.9%	18.5%	26.9µM*	-18.7%	-0.9%	-1.8%
COc1ccccc1C(=O)N/C(N)=N/c1nc2ccccc2o1	16.1%	20.4%	?	?	?	?
COc1cc(/C=N/Nc2ccccc2C(F)(F)F)ccc1O	17.9%	.	13.5µM*	?	9.6%	?
CCSc1nnc(NC(=O)c2cccc(OCc3c(C)noc3C)c2)s1	-6.8%	-21.8%	?	?	4.1%	4.3%
O=C(Nc1ccc(-c2nc3ccccc3o2)cc1)c1cccnc1	?	8.91µM*	2.69µM*	?	2.24µM*	1.58µM*
O=C(Nc1ccc(Cl)cc1)Nc1cccc2nsnc12	?	.	4.78µM*	?	?	?
COc1ccc(/C=C2\CCn3c2nc2ccccc2c3=O)cc1OC	?	.	8.49µM*	?	3.55µM*	2.51µM*
CC(=O)c1ccc(NC(=O)c2nc3ccccc3n(C)c2=O)cc1	.	.	4.78µM*	.	.	.
COc1ccccc1-c1ccc(/C=C2\C=CC(=O)O2)o1	11.6%	.	7.57µM*	?	-0.5%	-9.3%
C/C(=N\Nc1nncc2ccccc12)c1ccc(C(C)(C)C)cc1	17.6%	.	7.57µM*	?	?	17.5%[1.84 µM]
Cc1ccccc1-c1cc(C(=O)Nc2sc(C(=O)OC(C)C)c(C)c2C#N)c2ccccc2n1	-9.9%	-67.7%	-0.6%	23.1µM*	14.7%	-0.9%
COc1cccc(OC)c1C(=O)NC(=S)Nc1ccc2c(c1)Cc1ccccc1-2	7.7%	10.1%	3.2%	9.5%	-0.6%	16.0%
Nc1ccccc1C#Cc1ccccc1	?	31.6%	6.75µM*	?	?	25.8%
COc1ccccc1NS(=O)(=O)c1cc(NC(=O)Cc2n[nH]c(=O)c3ccccc23)ccc1Cl	-8.6%	.	.	23.1µM*	.	.
CC(=O)Nc1cc(NC(C)=O)cc(-c2nc3ccccc3[nH]2)c1	2.9%	16.0%	-16.9%	-10.8%	-7.7%	-3.0%
O=C(c1cc(COc2ccc(F)c(F)c2)on1)N1CCSCC1	?	.	16.9µM*	?	?	?
Cc1c(C(=O)C(=O)N2c3ccc(F)cc3CCC2C)c2ccccc2n1C (centres undefined)	9.6%	-36.2%	8.3%	-0.6%	-13.1%	-19.4%
SMILES	ELG1 genotox	SMN2 splice enh	FLuc counter	ELG1 repair inh	NPC1 promoter act	Rab9 promoter act
COc1cccc(CN(C)C(=O)c2ccc3c(=O)n4c(nc3c2)CCC4)c1	8.0%	.	1.8%	15.6%	2.5%	2.9%
Cc1oc2cc(O)cc(C)c2c(=O)c1-c1cnn(-c2ccccc2)c1	-18.7%	-88.6%	-1.7%	0.0%	-5.0%	-6.8%
COc1ccc(/C=C/C(=O)Nc2ccc3c(c2)CCC3)cc1OC	-0.1%	-35.8%	19µM*	-19.3%	0.1%	13.4%
CCc1ccc(NC(=O)c2cnc3scc(C)n3c2=O)cc1	18.4µM*	8.91µM*	?	?	?	4.47µM*
CCNC(=O)CN(Cc1ccccc1)S(=O)(=O)c1ccccc1	23.1µM*	0.3%	8.1%	0.0%	-0.3%	0.4%
COc1ccccc1C(=O)O/N=C(\c1ccccc1)c1ccncc1	0.3%	-0.3%	-0.3%	-0.7%	-1.5%	-3.9%
CCCCn1c(CN(C)Cc2ccccc2)nc2c1c(=O)n(C)c(=O)n2C	-7.2%	-58.3%	4.6%	?	-7.8%	-13.5%
Cn1c(N)c(C(=O)Nc2cccc(Cl)c2)c(=O)n(C)c1=O	7.9%	.	5.36µM*	0.0%	2.2%	6.3%
Cc1cc(C)n2nc(Nc3ccccc3)cc2n1	29.0%	25.3%	16.9µM*	?	17.5%	23.2%
Oc1ccc(Cl)cc1-c1cc(-c2ccccc2)n[nH]1	12.2%	15.9%	?	18.8%	-7.5%	-4.0%
CC1C/C(=N\NC(=O)c2ccc(NS(=O)(=O)c3ccc(Br)cc3)cc2)CC(C)(C)C1 (centres undefined)	-1.9%	-4.1%	?	2.6%	-0.9%	-1.4%
O=C(COc1ccccc1)Nc1nnc(S(=O)(=O)N2CCCC2)s1	-0.5%	.	2.1%	8.0%	-4.7%	-12.0%
COCCNC(=O)COC(=O)C1=Cc2ccccc2OC1	0.7%	.	4.4%	1.4%	-2.2%	-3.0%
Fc1ccc(C2CCCN2Cc2nc(Cc3ccccc3F)no2)cc1 (centres undefined)	-1.8%	-28.6%	3.3%	-11.9%	-2.9%	-15.8%
O=C(Nc1ccccn1)c1ccc(CN(c2ccccc2)S(=O)(=O)c2ccccc2)cc1	-17.0%	-31.1%	4.2%	18.3µM*	0.7%	3.2%
Cn1c(C(=O)N2CCCC2)cc2c(=O)n(C)c3ccccc3c21	-6.9%	-12.1%	4.1%	-14.1%	1.4%	-3.7%
Cc1cnc(=O)[nH]c1SCC(=O)c1ccc(F)cc1	9.1%	.	?	?	4.7%	18.8%
O=C(Oc1cccc2cccnc12)c1ccc2c(c1)OCCO2	-6.7%	-27.7%	4.5%[2.3 µM]	10.3µM*	0.1%	-7.3%
CC(C)CC1c2[nH]c3ccccc3c2CCN1C(=O)c1cnccn1 (centres undefined)	?	.	10.7µM*	?	3.55µM*	3.55µM*
COc1ccc(N(CC(=O)Nc2ccc3c(c2)OCCO3)S(=O)(=O)c2c(C)noc2C)cc1	0.5%	-24.4%	1.3%	-11.3%	-1.7%	-4.9%
C=CCn1c(-c2ccc(OC)cc2)csc1=Nc1c(C)n(C)n(-c2ccccc2)c1=O	-15.6%	-18.6%	1.5%	20.6µM*	1.0%	-0.3%
